Screening results as filed in PubChem BioAssay.
KDM5B inhibitor: inhibitors of human KDM5B histone demethylase. AID 1347165. 220,000 compounds, 2.6% hits. KDM5B demethylase, FDH-coupled NADH fluorescence (FDH is formaldehyde dehydrogenase). Potency, µM (titrated, usually from 57.7 µM), usual class: inhibitors; note: nearly all actives have a fitted effect of over 70% in size
Target sequence (Q9UGL1 whole entry, looked up): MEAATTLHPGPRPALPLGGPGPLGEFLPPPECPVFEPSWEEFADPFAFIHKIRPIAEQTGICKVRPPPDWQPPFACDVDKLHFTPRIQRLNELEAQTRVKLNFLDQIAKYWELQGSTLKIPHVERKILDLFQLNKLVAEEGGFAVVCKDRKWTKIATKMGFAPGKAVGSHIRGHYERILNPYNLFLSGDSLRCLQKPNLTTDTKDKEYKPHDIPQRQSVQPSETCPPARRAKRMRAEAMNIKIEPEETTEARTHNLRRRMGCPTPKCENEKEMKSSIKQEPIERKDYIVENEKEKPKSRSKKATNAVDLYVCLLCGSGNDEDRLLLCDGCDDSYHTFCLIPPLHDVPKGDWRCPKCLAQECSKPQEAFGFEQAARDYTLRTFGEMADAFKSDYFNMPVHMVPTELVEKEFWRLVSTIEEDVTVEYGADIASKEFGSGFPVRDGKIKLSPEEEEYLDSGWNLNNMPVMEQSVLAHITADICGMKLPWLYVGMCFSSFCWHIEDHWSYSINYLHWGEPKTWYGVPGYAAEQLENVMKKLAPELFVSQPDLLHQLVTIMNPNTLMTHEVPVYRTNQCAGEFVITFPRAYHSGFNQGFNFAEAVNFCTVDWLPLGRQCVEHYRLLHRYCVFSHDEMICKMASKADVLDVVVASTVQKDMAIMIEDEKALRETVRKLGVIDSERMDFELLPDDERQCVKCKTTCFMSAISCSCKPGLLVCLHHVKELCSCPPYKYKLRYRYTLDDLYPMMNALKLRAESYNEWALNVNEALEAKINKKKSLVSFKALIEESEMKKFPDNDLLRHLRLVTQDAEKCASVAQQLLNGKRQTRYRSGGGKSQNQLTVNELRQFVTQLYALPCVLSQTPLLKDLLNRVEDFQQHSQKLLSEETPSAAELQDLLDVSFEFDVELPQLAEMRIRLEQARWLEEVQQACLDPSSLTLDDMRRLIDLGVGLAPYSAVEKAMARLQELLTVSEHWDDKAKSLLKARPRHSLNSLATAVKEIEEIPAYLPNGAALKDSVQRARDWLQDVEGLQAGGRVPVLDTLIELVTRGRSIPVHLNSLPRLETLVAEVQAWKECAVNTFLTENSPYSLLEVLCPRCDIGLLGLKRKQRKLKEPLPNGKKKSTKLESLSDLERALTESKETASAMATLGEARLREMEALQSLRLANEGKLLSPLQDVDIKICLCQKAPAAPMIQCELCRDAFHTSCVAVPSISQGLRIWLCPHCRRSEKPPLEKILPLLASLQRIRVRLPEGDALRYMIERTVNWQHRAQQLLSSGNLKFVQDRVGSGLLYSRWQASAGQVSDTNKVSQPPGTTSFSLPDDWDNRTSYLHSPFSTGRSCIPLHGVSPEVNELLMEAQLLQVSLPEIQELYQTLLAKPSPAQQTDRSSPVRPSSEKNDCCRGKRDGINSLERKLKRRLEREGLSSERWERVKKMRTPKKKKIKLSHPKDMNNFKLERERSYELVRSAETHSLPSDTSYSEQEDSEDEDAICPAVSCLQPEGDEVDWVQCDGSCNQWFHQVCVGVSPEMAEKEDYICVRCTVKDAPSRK
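KDM5BΔAP (200 nM final) in 50 mM HEPES pH 7.5, 0.01% Tween-20 was preincubated 10 min at RT with compound over a concentration range. Substrate mix (H3K4me3 12.5 µM, α-KG 25 µM, Fe²⁺, ascorbate, NAD⁺, FDH) was added, and NADH fluorescence change over 30 min gave dose-response curves.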
SNCA expr inh: inhibitors of alpha-synuclein (SNCA) gene expression. 140,000 compounds, 0.17% hits. Potency, µM (highest dose often 57.2 µM), usual class: inhibitors. AID 1671194. HEK-293 SNCA-luciferase knock-in, luminescence, 24 h; note: nearly all actives have a fitted effect of over 45% in size
IP6K1 inh: inhibitors of human IP6K1 | 140,000 compounds, 0.81% hits | Q92551 | activity change, % (series mostly up to about 58 µM) | AID 1645851 | IP6K1 kinase, ADP-Glo luminescence, 2 h; stronger effect = lower value; in the data active = activity change below about -25%
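ADP-Glo luminescence measures ADP made by human IP6K1 during a 2 h RT reaction with ATP/IP6 (mix at 1.3 mM/130 uM); top library doses 57.5 and 19.1 uM final.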
HEK293 viab: counter-screen for SNCA expression inhibitors: cell viability | 150,000 compounds, 0.12% hits | HEK-293-SNCA-luc viability, GF-AFC fluorescence, 24 h | Potency, µM (series often up to 57.1 µM), actives largely listed as cytotoxic | AID 1671193; note: nearly all actives have a fitted effect of over 30% in size
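Cytotoxicity counterscreen: after 24 h compound treatment of genome-edited SNCA-luciferase HEK-293 cells, live-cell protease substrate GF-AFC read by fluorescence after 30 min; activity scaled between DMSO (0%) and medium-only (-100%), curves Hill-fitted.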
A number is an active result; - = inactive; ? = inconclusive; . = no result given; ! = not confirmed by another sample; [ ] = remark or other dose. The list is not random: actives were taken first. Their share in the collection is about 2.9%. Unless noted, calls come from the whole dose curve; as a rule, active = well fitted curve in the direction sought with a large enough effect; inconclusive = small, poorly fitted or top-dose-only effect, or another doubt; inactive = no such curve, though single readings can be large; an effect the other way counts as inactive or inconclusive.

SMILES	KDM5B inhibitor	SNCA expr inh	IP6K1 inh	HEK293 viab
CC(=O)OC(C)(C)/C=C/C(=O)C(C)(O)C1C(O)CC2(C)C3CC=C(C(C)(C)C(=O)O)C(CC(=O)O)C3(C)C(=O)CC12C (centres undefined)	.	.	-	-
O=C(Nc1ccc2c(c1)CCC2)c1cc2n(n1)CC(c1ccc(Cl)cc1)OC2 (centres undefined)	31.6µM	-	-	-
CC1=C[C@@H](CN2CCC[C@H]2CO)[C@H](C(C)C)C[C@H]1Cc1nnc(-c2ccc(N(C)C)cc2)o1	11µM	-	-	-
Cc1ccc2c(C(=O)N3CCN(CC(C)C)CC3)cc(NC(=O)C3CCC3)cc2n1	22µM	-	-	-
NC(=O)c1cccc(CN2CCCC23Cc2ccccc2N(C(=O)c2ccc(Cl)cc2)C3)c1 (centres undefined)	79µM	-	-	-
CCCCS(=O)(=O)N1CCc2n[nH]c(=O)n2CC1	20µM	-	-	-
O=C(c1cccc(F)c1)N1CCCC(c2nc(C3CCOCC3)no2)C1 (centres undefined)	-	-	-	?
O=C(N[C@H]1CO[C@H]2[C@@H]1OC[C@@H]2Nc1nccc(-c2cccs2)n1)C1CCCCC1	35.5µM	?	-	-
O=C(O)CCC1CCN(C(=O)c2ccccc2)CC1	-	-	-	-
N#Cc1ccc(CN2CCc3nc(C(=O)Nc4cccc(C(F)(F)F)c4)oc3CC2)cc1	22µM	-	-	-
OCCC1CN(c2ccc(-c3nc(CCCc4ccccc4)no3)cn2)CCO1 (centres undefined)	20µM	-	-	-
O=C(Nc1ccc(F)cc1)c1cc2n(n1)CC(c1ccc3c(c1)OCO3)OC2 (centres undefined)	?	?	-	-
CCN1C(=O)CCN(Cc2ccc(C)s2)CC12CCOCC2	.	-	-	-
Clc1ccc(Sc2nc(-c3ccccc3)cs2)cc1	-	.	.	.
O=C(Cc1ccccn1)NC1CCN(c2nc3ncccc3o2)CC1	25.1µM!	-	-	-
CCOc1cccc(C(=O)Nc2ccc(-c3nc4ncccc4o3)cc2C)c1	-	-	-	-
COCCN1C(=O)[C@@H]2C[C@@H](CN2Cc2ccc3ccccc3n2)Oc2ccccc21	31.6µM	-	-	-
C=CCN(Cc1cnc(-c2cccc(C)c2)nc1)Cc1ccccn1	22µM	?	-	-
Cn1c(=O)c(-c2ccc(F)cc2)nc2cnc(OCc3ccccc3)nc21	.	-	.	-
CC1CC(C)CN(C(=O)c2ccc(-c3ccccc3)cc2)C1 (centres undefined)	-	.	.	.
CCOc1ccc(CNC(=O)CCc2cn(CC)c3ccccc23)cc1	-	-	-	-
c1ccc(-c2cc3c(cn2)NCCN(Cc2ccccn2)C3)cc1	35µM	-	-	-
CN1C(=O)C(CC(=O)NCCCN2CCc3ccccc3C2)=C2CCCCC21 (centres undefined)	?	-	-	-
COCc1cn(C[C@H]2C[C@@H](NC(=O)c3cnccn3)[C@H](O)[C@@H]2O)nn1	-	-	-	-
NC(=O)NCCC(=O)N1CCc2onc(-c3cccc4ccccc34)c2C1	25µM	?	-	-
SMILES	KDM5B inhibitor	SNCA expr inh	IP6K1 inh	HEK293 viab
O=C(Nc1cccn2nc(C3CCC3)nc12)c1ccc(F)cc1Cl	-	-	-	-
COc1ccc(CC(=O)N2CCC3(CC2)CN(c2ncccn2)CC3CO)cc1 (centres undefined)	?	-	-	-
COc1ccnc(-c2nnc3ccc(N4C[C@@H](C)O[C@@H](C)C4)nn23)c1	-	-	-	-
Cc1ccc(NC(=O)c2cc(NC(=O)C3CC3)cc3nc(C)ccc23)cc1	?	-	-	-
COCCNC(=O)c1c(C)sc2ccn(Cc3ccc(F)cc3)c(=O)c12	-	-	-	-
CCCn1nc(C(=O)N2CCN(c3ccccn3)CC2)c2ccccc2c1=O	-	.	.	.
O=C(NCCCc1ccccc1)C1CCCN(Cc2cccc(-c3cccs3)c2)C1 (centres undefined)	.	-	-	-
Cc1ccc(-c2ccc3nnc(CNC(=O)c4cccc(N(C)C)c4)n3n2)cc1C	-	-	-	-
CN(C)CCNC(=O)C(C)(C)Oc1nn(CC2CCOCC2)c2ccccc12	32µM	-	-	-
COCCNc1ncc(-c2ccc(NC(C)=O)cc2)c2c1OCC2	35µM	-	-	-
NC(=O)COc1ccc(C(=O)N[C@@H]2CN(Cc3ccccn3)CCC[C@H]2O)cc1	31.6µM	-	-	-
CN(Cc1cccnc1)c1ccc(-c2nc(COc3ccccc3)no2)cn1	35µM	-	-	-
CCCNC(=O)CC1COc2ccc(C(=O)NCCOC)cc2N1C (centres undefined)	28µM	-	-	-
CCNC(=O)C1C(c2cccc(NC(=O)c3ccccc3)c2)OC(=O)N1Cc1ccccc1 (centres undefined)	-	-	-	-
COc1ccccc1-c1nc(C(=O)NC2CC2)n2ccncc12	35.5µM	-	-	-
CN(C)CCCc1cc(C(=O)Nc2ccc(-c3ccncc3)cc2)ccc1O	.	-	.	?
CN(CCOc1ccccc1)C(=O)C1CCN(C(=O)c2ccc(F)cc2)CC1	-	.	.	.
COc1ccc(CC(=O)NC2CCN(c3nnc4cccc(C)n34)CC2)cc1	28.2µM	-	-	-
CN(C)c1ccc(CN2CCC23Cc2ccccc2NC3=O)cc1 (centres undefined)	?	-	-	-
O=C(NC1CC(=O)N(Cc2cccc(F)c2)C1)c1ccccc1-n1cccn1 (centres undefined)	-	-	-	-
CCN(C(=O)Cn1cccc1-c1nc(-c2ccc(OC)c(F)c2)no1)c1cccc(C)c1	28µM	-	-	-
COc1cc(O)c2c(c1)C1OC1C[C@H](O)[C@H](O)C(=O)/C=C\C[C@H](C)OC2=O (some centres undefined)	.	.	-	11.9µM
CC(=O)N1CCN(C(=O)c2cn3cc(-c4ccc(C)cc4)sc3n2)CC1	.	-	-	-
O=C(Cc1c[nH]c2ncc(-c3ccccc3)cc12)NCCCn1ccnc1	39.8µM	-	-	-
CC1(C)CC(NC(=S)Nc2ccccc2)CC(C)(CNC(=S)Nc2ccccc2)C1 (centres undefined)	-	.	.	.
SMILES	KDM5B inhibitor	SNCA expr inh	IP6K1 inh	HEK293 viab
O=C(NCc1nnc2ccc(-c3ccccc3)nn12)c1ccc(F)c(F)c1	28.2µM	?	-	?
COc1ccc(-c2noc(N3CCC(C(=O)N4CCN(c5ccccc5OC)CC4)CC3)n2)cc1	-	-	-	-
O=C(c1cc(-c2ccccc2F)cc2c1OCCN2Cc1cccnc1)N1CC(O)C1	40µM	-	-	-
COC(=O)CNC(=O)c1nc(-c2ccc(F)cc2)c2cnccn12	39.8µM	-	-	-
COCCN1C(=O)c2ccccc2C(C(=O)NCCc2ccc(F)cc2)C12CCCC2 (centres undefined)	28.2µM	-	-	-
CC(C)(C)CC(=O)N[C@H]1C[C@@H](Cc2cc(CN3CCN(c4ccccc4)CC3)on2)C1(C)C	-	?	-	-
COc1ccc(C(=O)c2ccc(Br)cc2)cc1C	-	.	.	.
Cc1cc(C)c2c(CC(=O)Nc3ccc(S(=O)(=O)N4CCCCC4)cc3)coc2c1	-	22µM	-	-
